Experimental data: the supplement of paper PMC6555819

Tests used:
Test in all cases: PBM binding z-score (relative to random genomic background probes); higher = stronger binding; sequences stand for … in GC…GCGATTGACAGCGTAGAATGAAGG
[1] = tested on: FXR:RXRa (NR concentration 270 nM, RXRa partner concentration 90 nM)
Outline: (§1)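 On custom Agilent 4×180K arrays, double-stranded probes with 34-nt variable regions carried direct-repeat seeds, single-nucleotide variants, half-site ablations or random human genomic background. Ligand-free nuclear receptor dimers were applied for 1 h, and binding was read with antibodies against each partner (one per run). Binding z-scores come from regression-normalized fluorescence, with the random background probes as reference.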

[2] = tested on: LXRa:RXRa (NR concentration 270 nM, RXRa partner concentration 90 nM)
Outline: as §1

[3] = tested on: LXRa homodimer (NR concentration 270 nM)
Outline: as §1

[4] = tested on: LXRb:RXRa (NR concentration 270 nM, RXRa partner concentration 90 nM)
Outline: as §1

[5] = tested on: LXRb homodimer (NR concentration 270 nM)
Outline: as §1

[6] = tested on: PPARa:RXRa (NR concentration 270 nM, RXRa partner concentration 90 nM)
Outline: as §1

[7] = tested on: PPARg:RXRa (NR concentration 180 nM, RXRa partner concentration 90 nM)
Outline: as §1

[8] = tested on: PPARg:RXRa 270nM:90nM, anti-RXR (NR concentration 270 nM, RXRa partner concentration 90 nM)
Outline: as §1

[9] = tested on: PPARg:RXRa 30nM:10nM, anti-RXR (NR concentration 30 nM, RXRa partner concentration 10 nM)
Outline: as §1

[10] = tested on: PPARg:RXRa 90nM:30nM, anti-RXR (NR concentration 90 nM, RXRa partner concentration 30 nM)
Outline: as §1

[11] = tested on: PPARg:RXRa DBDmut IVT, anti-RXR (DBD mutation: RXRa K156A/R161A, NR concentration 270 nM, RXRa partner concentration 90 nM)
Outline: as §1

[12] = tested on: PPARg:RXRa IVT, anti-PPARg (NR concentration 270 nM, RXRa partner concentration 90 nM)
Outline: as §1

[13] = tested on: PPARg DBDmut IVT, anti-PPARg (DBD mutation: PPARg1 K132A/R137A, NR concentration 270 nM)
Outline: as §1

[14] = tested on: PPARg homodimer (NR concentration 180 nM)
Outline: as §1

[15] = tested on: PXR:RXRa (NR concentration 270 nM, RXRa partner concentration 90 nM)
Outline: as §1

[16] = tested on: PXR homodimer (NR concentration 270 nM)
Outline: as §1

[17] = tested on: RARa:RXR (NR concentration 270 nM, RXRa partner concentration 90 nM)
Outline: as §1

[18] = tested on: RARa homodimer (NR concentration 270 nM)
Outline: as §1

[19] = tested on: RARb:RXRa (NR concentration 270 nM, RXRa partner concentration 90 nM)
Outline: as §1

Sequence | PBM binding z-score [1] | PBM binding z-score [2] | PBM binding z-score [3] | PBM binding z-score [4] | PBM binding z-score [5] | PBM binding z-score [6] | PBM binding z-score [7] | PBM binding z-score [8] | PBM binding z-score [9] | PBM binding z-score [10] | PBM binding z-score [11] | PBM binding z-score [12] | PBM binding z-score [13] | PBM binding z-score [14] | PBM binding z-score [15] | PBM binding z-score [16] | PBM binding z-score [17] | PBM binding z-score [18] | PBM binding z-score [19]
ATATGTTGGTTAGGGTCATTCAGAAAGTAGGGAA | 4.81 | 4 | 1.67 | 4.72 | 2.36 | 4.86 | 3.15 | 3.69 | 1.7 | 2.88 | 1.44 | 2.45 | 1.7 | 3.53 | 4.44 | 2.69 | 4.96 | 2.67 | 3.2
CGAACTAGGGCAAAGGACAGTGAAAGGCGACGTA | -0.161 | -0.272 | -0.336 | -0.481 | -1.45 | 3.45 | 9.04 | 7.51 | 8.13 | 8.74 | 7.08 | 6.68 | 0.104 | 0.584 | -0.478 | -0.625 | -0.393 | -0.727 | 2
CGAACTAGGTCACCAGGACAGTCAAGAGGTTGGA | 4.17 | 2.7 | 0.267 | 1.86 | -0.431 | 5.16 | 8.84 | 6.8 | 4.63 | 6.37 | 8.33 | 8.73 | 2.35 | 2.43 | 1.51 | 0.0182 | 2.72 | 0.536 | 4.28
ATATGTAGGTTAGGGTCACTCAGAAAGTAGGGAA | 4.33 | 3.26 | 0.67 | 3.89 | 1.47 | 5.51 | 7.42 | 6.49 | 3.96 | 6.11 | 6.7 | 6.76 | 1.93 | 3.25 | 3.88 | 1.5 | 4.51 | 1.73 | 3.8
CGAACTAGGTCACGAGGACAGTGAAGAGGTTGGA | 4.56 | 2.89 | 0.291 | 1.98 | -0.399 | 5.33 | 8.72 | 7.24 | 5.15 | 6.84 | 8.67 | 8.88 | 1.07 | 2.21 | 1.87 | 0.184 | 3.07 | 0.4 | 4.39
CGAACTAGGTCACCAGTACAGTGAAGAGGTTGGA | 3.77 | 2.35 | 0.174 | 1.82 | 0.0155 | 4.77 | 8.77 | 7.17 | 5.27 | 6.88 | 8.41 | 8.76 | 1.75 | 2.54 | 1.59 | -0.139 | 2.65 | 0.527 | 3.98
CGAACTAGGTCACCAGGATAGTGAAGAGGTTGGA | 4.03 | 2.47 | 0.115 | 1.87 | -0.103 | 5.37 | 8.87 | 6.98 | 4.74 | 6.8 | 8.36 | 8.68 | 2.4 | 2.57 | 1.4 | -0.0879 | 2.59 | 0.146 | 4.2
CGAACTATGTCAAAGGACAGTGAAAGGCGACGTA | 0.0509 | 0.00479 | -0.268 | -0.115 | -0.346 | 2.68 | 5.1 | 5.42 | 4.42 | 5.74 | 3.02 | 3.26 | 0.207 | 0.527 | -0.558 | -0.587 | -0.379 | -0.181 | 1.45
ATATGTAGGTTAGGATCATTCAGAAAGTAGGGAA | 0.633 | 0.786 | 0.139 | 0.95 | 0.084 | 2.83 | 3.9 | 3.07 | 1.22 | 2.31 | 6.17 | 6.13 | 1.84 | 1.69 | 0.594 | 0.622 | 0.758 | 1.36 | 0.759
ATATGTAGGTTAGGGCCATTCAGAAAGTAGGGAA | 0.671 | 0.708 | 0.2 | 0.722 | 0.503 | 2.71 | 3.6 | 3.2 | 1.06 | 2.58 | 6.52 | 5.91 | 1.97 | 1.54 | 0.501 | 0.512 | 0.535 | 0.865 | 1.35
CGAACTAGGTCACCAGGACAGGGAAGAGGTTGGA | 4.04 | 2.49 | -0.0204 | 1.64 | -0.262 | 5.11 | 8.73 | 6.89 | 4.68 | 6.72 | 8.23 | 8.76 | 5.57 | 4.22 | 1.22 | 0.127 | 2.58 | 0.696 | 4.13
CGAACTAGGTCAAAAGACAGTGAAAGGCGACGTA | 3.09 | 2.03 | -0.16 | 1.47 | -0.191 | 4.46 | 8.06 | 7.08 | 5.52 | 7.26 | 7.84 | 7.79 | 0.23 | 0.576 | 0.624 | -0.275 | 1.45 | -0.196 | 3.17
CGAACTAGGTCAAAGGATAGTGAAAGGCGACGTA | 3.37 | 2.22 | -0.4 | 1.58 | -0.272 | 4.93 | 8.97 | 7.71 | 6.95 | 8.35 | 8.11 | 8.26 | 0.867 | 1.36 | 1 | -0.152 | 1.9 | 0.167 | 3.62
CGAACAAGGTCAAAGGACAGTGAAAGGCGACGTA | 7.69 | 5.16 | 0.368 | 4.24 | 0.892 | 6.01 | 7.72 | 6.93 | 4.75 | 6.72 | 3.85 | 5.39 | 1.79 | 2.54 | 4 | 0.956 | 4.62 | 0.893 | 4.98
